LDHA inh: LDHA (human) enzyme inhibition; purified LDHA, NADH/diaphorase-resazurin fluorescence; hits give low values; activity change, % (values are at about 110 or 230 µM); 480,000 compounds, 0.15% hits; AID 1347041; in the data active = activity change below about -30%; inconclusive = mostly about -25% to -30%;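 also: plate controls were DMSO wells for no effect and wells without enzyme for full effect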
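Human LDH5 at 2 nM final in Tris HCl pH 7.4 with 0.06 mM NADH and 0.2 mM pyruvate, reacted 5 minutes at room temperature. Remaining NADH coupled via diaphorase/resazurin; resorufin fluorescence read at 0 and 20 minutes, normalized to enzyme-free and DMSO wells.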
D2 ag-1: agonists of human D2 dopamine receptor (beta-arrestin); P14416; DiscoveRx PathHunter D2 beta-arrestin, luminescence, 90 min; 100% = 57 uM dopamine signal; activation, % (no concentration beside the values); 360,000 compounds, 0.084% hits; in the data active = activation above about 40%; inconclusive = between about 15% and that limit
Target sequence (P14416 whole entry, looked up): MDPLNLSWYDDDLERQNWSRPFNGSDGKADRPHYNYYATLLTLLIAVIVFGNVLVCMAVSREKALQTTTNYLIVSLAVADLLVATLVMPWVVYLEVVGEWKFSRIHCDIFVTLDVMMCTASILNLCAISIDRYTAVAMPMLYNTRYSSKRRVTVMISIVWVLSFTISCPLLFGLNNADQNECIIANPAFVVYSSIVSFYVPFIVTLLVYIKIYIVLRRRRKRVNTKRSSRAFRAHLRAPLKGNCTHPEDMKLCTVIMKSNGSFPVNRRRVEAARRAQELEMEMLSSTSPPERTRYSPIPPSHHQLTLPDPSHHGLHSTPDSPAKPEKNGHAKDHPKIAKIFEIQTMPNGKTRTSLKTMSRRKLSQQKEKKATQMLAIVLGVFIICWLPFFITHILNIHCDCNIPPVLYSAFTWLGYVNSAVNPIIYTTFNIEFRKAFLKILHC
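Agonist mode: compounds alone added to overnight-plated D2 PathHunter cells for 90 min at 37 C, with 57 uM final dopamine (EC100) defining full response. Beta-arrestin recruitment detected by chemiluminescent reagent, read after 1 h at ambient temperature.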
D2 ag-2: activates the human D2 dopamine receptor; HEK293 T-REx D2 cells, calcium flux agonist mode; activation, % at 2 µM; P14416; AID 485358; 340,000 compounds, 0.53% hits;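 active = activation over 3 SD above normal in the single-dose calcium agonist read, cut at about 30% in these data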; also: 0% is about no effect
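In this primary screen, compounds producing a positive calcium signal within 180 s of addition to tetracycline-induced, force-coupled HEK293 Trex D2 cells are flagged; cells are dye-loaded with a no-wash calcium kit beforehand.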
D2 PAM-1: positively modulates the human D2 dopamine receptor allosterically | 340,000 compounds, 0.34% hits | potentiation, % at 10 µM | HEK293 T-REx D2, calcium flux, EC20 dopamine potentiation;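 active = potentiation over 3 SD above the plate norm, cut at about 30% in these data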; also: 0% is about no effect
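Primary screen. Calcium kinetics in induced HEK293 T-REx D2 cells: compound pre-addition 180 s, EC20 dopamine, 180 s more.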
D2 PAM-2: potentiates the human D2 dopamine receptor allosterically. potentiation, % (concentration not given with the values). AID 624464. P14416. 360,000 compounds, 0.23% hits. DiscoveRx D2 beta-arrestin cells, luminescence, 90 min; 100% = 57 uM dopamine signal; in the data active = potentiation above about 50%; inconclusive = mostly about 30% to 49%
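D2 cells co-treated with compound plus 50 nM dopamine (EC20) for 90 min at 37 deg C to detect potentiation. Beta-arrestin recruitment was read as enzyme-fragment luminescence after 1 h at ambient temperature. Full response was set by 57 uM dopamine.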
D2 antagonist: antagonizes the human D2 dopamine receptor; inhibition, % at 10 µM; HEK293 TREx D2 cells, calcium flux, dopamine EC80; P14416; 340,000 compounds, 2% hits; in the data active = inhibition above about 30%; inactive = below that, where a call was filed; also: 0% is about no effect
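Compounds are added to dye-loaded, induced HEK293 T-REx cells coupled to calcium release via D2; after a 3 min kinetic read an EC80 dopamine stimulus is given and fluorescence is recorded for 3 more min.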
D3 arrestin ag: D3 receptor agonism confirmed, beta-arrestin readout. shares compounds with D2 ag-2. DiscoveRx D3 beta-arrestin cells, luminescence, 90 min. Potency, µM (doses to about 76.9 µM), without a hit: at the top dose activation, actives largely listed as activators. 2,300 compounds, 4% hits;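 also: potency is read from the fitted curve at half-maximal effect; 100% = dopamine control response; nearly all actives have a fitted effect of over 70% in size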
D2 ag-3: D2 receptor agonism, beta-arrestin counterscreen; shares compounds with D2 ag-2; DiscoveRx PathHunter D2 beta-arrestin, luminescence, 90 min; response scale: percent relative to full dopamine signal; Potency, µM (titrated, usually from 76.9 µM), inactives show at the highest dose activation, usual class: activators; 2,300 compounds, 5.9% hits; also: potency is read from the fitted curve at half-maximal effect; % of control where 0% means no effect; nearly all actives have a fitted effect of over 70% in size
An asterisk follows results filed as active; ? = inconclusive; . = no result shown. This is a sample that favours compounds with a hit; in the whole collection about 2.1% have one here. Unless noted, calls follow the shape of the dose curve; as a rule, active = well fitted activation curve with a large enough effect; inconclusive = small, poorly fitted or top-dose-only effect; inactive = flat fitted curve, though single readings scatter.

SMILES | LDHA inh | D2 ag-1 | D2 ag-2 | D2 PAM-1 | D2 PAM-2 | D2 antagonist | D3 arrestin ag | D2 ag-3
O=c1c2ccccc2nc2sc(Nc3ccccc3)nn12 | -13 | . | . | . | . | . | . | .
CC(C)CNC(=O)CSc1nc(-c2ccccc2)[nH]c1S(=O)(=O)c1ccccc1 | 2 | . | . | . | . | . | . | .
O=C(CC1SC(N2CCCC2)=NC1=O)Nc1ccc(C(=O)NCCOc2ccccc2F)cc1 (stereo not drawn) | 0 | 2 | 66* | -24 | -14 | 52* | ? | 9%
O=C(O)c1ccc(/C=C2\SC(=S)N(Nc3ccccc3)C2=O)cc1 | 0 | -14 | 3 | 7 | -3 | 6 | ? | 2%
Cc1cccc(CSc2nnc([C@@H]3CCCN3C(=O)OC(C)(C)C)o2)c1 | 1 | -3 | -1 | 0 | -31 | 36* | -1% | -5%
Cc1cc(C)cc(OC2CCCCC2NS(=O)(=O)c2ccccc2)c1 (stereo not drawn) | -4 | -4 | 2 | -11 | -10 | 36* | -3% | -4%
COc1cccc(OC)c1OCC(O)CN1CCN(c2ccc(F)cc2)CC1 (stereo not drawn) | -8 | 4 | 56* | -31 | -25 | 73* | -10% | 5%
OCCN(CCO)Cc1csc2ccccc12 | -3 | -5 | 35* | -4 | -16 | -3 | -8% | -3%
CC(OC(=O)c1nc(Cl)ccc1Cl)C(=O)NC1CCCCC1C (stereo not drawn) | -4 | 15 | 0 | -7 | -5 | 6 | -4% | -1%
Cc1cc(NC(=O)CN2CCN(c3ccccn3)CC2)ccc1Br | -4 | 7 | 37* | -19 | -2 | 17 | 16µM* | 17%
Cc1ccc(S(=O)(=O)O)c(C)c1N1CCCC1=O | 0 | -5 | 0 | -3 | -7 | -18 | . | .
C=CC[n+]1c(-c2ccc(C)cc2)csc1Nc1c(C)n(C)n(-c2ccccc2)c1=O | -3 | -1 | . | . | -14 | . | -11% | 11%
COc1cccc(S(=O)(=O)NC2CCN(C#N)C2)c1 (stereo not drawn) | -6 | . | 0 | 5 | . | 1 | -6% | -2%
Cn1c2c(c(=O)n(C)c1=O)C(C(F)(F)F)(C(F)(F)F)N=C(c1ccc(Cl)cc1)N2 | 0 | 4 | 5 | 18 | ? | 1 | ? | 1%
O=C(O)c1ccccc1-c1ccc(/C=C2\SC(=O)N(c3ccccc3)C2=O)o1 | 4 | -7 | 2 | 4 | -12 | 10 | . | .
CCc1ccccc1NC(=S)N1CCN(c2ccccn2)CC1 | -10 | 3 | 33* | -16 | -16 | 1 | -7% | ?
O=C(O)c1ccc2c(c1)C1C=CCC1C(c1ccncc1)N2 (stereo not drawn) | 8 | -1 | 1 | 6 | -4 | -10 | . | .
Cn1c(N)c(C(=O)Nc2ccc(-c3ccccc3)cc2)sc1=S | -6 | -6 | -2 | 10 | -7 | -6 | . | .
Cc1ccc(NC(=O)N2CCCC(c3ccccc3)C2)cc1 (stereo not drawn) | -3 | ? | . | . | -1 | . | 4% | 8%
C=Cn1cccc1-c1ccc(OC)cc1 | -2 | . | . | . | . | . | . | .
Nc1ncnc2c1ncn2C1OC(C(=O)NC2CC2)C(O)C1O (stereo not drawn) | -12 | 1 | 0 | 20 | -5 | 6 | 2% | -7%
Cc1cccc(-c2nc(C#N)c(N3CCN(Cc4ccccc4)CC3)o2)c1 | 0 | . | . | . | . | . | . | .
O=C(Nc1cccc(S(=O)(=O)N2CCCC2)c1)c1ccccc1Oc1ccccc1 | -1 | . | . | . | . | . | . | .
O=C(c1ccco1)N1CCN(CC(O)COc2ccc(Br)cc2)CC1 (stereo not drawn) | -1 | 5 | 76* | -19 | -4 | 77* | ? | ?
CC(C)c1cccc(C(C)C)c1OC(=O)[C@H]1OC(C(C)(C)C)=C[C@@H]1c1ccccc1 | 3 | -2 | 0 | -2 | -9 | 5 | . | .
SMILES | LDHA inh | D2 ag-1 | D2 ag-2 | D2 PAM-1 | D2 PAM-2 | D2 antagonist | D3 arrestin ag | D2 ag-3
CC(=O)N1c2ccc(S(=O)(=O)N(C)Cc3ccccc3)cc2CC1C (stereo not drawn) | -1 | 3 | 1 | 13 | 1 | 8 | . | .
Cc1cn([C@H]2C[C@H](N[S+](=O)([O-])Cc3ccc(C(F)(F)F)cc3)[C@@H](CO)O2)c(=O)[nH]c1=O | -7 | . | . | . | . | . | . | .
Fc1ccc(CNCc2ccc(-c3ccccc3)o2)cc1 | 4 | . | . | . | . | . | . | .
COc1cc(CN2CCN(C(=O)CC(C)C)CC2)cc(OC)c1OC | ? | 1 | 0 | 2 | 3 | -1 | . | .
COc1ccc(-c2nc(C)c(-c3ccccc3)s2)cc1OC | -24 | . | . | . | . | . | . | .
CCOC(=O)CSc1nnc(-c2ccc(OC)cc2)n1CC | 1 | -2 | 0 | 3 | 2 | 3 | . | .
CC[C@]12CCCN3CCc4c(n(c5ccccc45)[C@](O)(C(=O)OC)C1)[C@@H]32 | -4 | -4 | 1 | 14 | 13 | -11 | . | .
CCc1noc(C)c1C(=O)NNC(=O)COc1ccccc1C | -1 | -2 | 1 | -6 | -1 | 24 | -6% | -5%
COc1cc(NC(=O)C2CCCN(c3ncnc4c3nc3n4CCCCC3)C2)cc(OC)c1OC (stereo not drawn) | -3 | 4 | 39* | -3 | 18 | -10 | 5% | -3%
Cc1ccc(C(=O)NCCC2=CCCCC2)cc1C | 6 | . | . | . | . | . | . | .
O=C(O)c1ccccc1-c1ncc(-c2ccccc2F)o1 | -1 | . | . | . | . | . | . | .
Cc1ccc(NC(=S)NCc2ccc(Cl)cc2)cc1 | -1 | . | . | . | . | . | . | .
COc1ccc(/C(C)=N/NC(=O)c2nnn(-c3nonc3N)c2-c2cccs2)cc1 | -2 | -5 | 3 | 15 | -9 | -8 | 0% | -4%
COc1ccc(C)cc1S(=O)(=O)N(C)CC(=O)NCc1ccccn1 | -12 | -3 | -1 | 5 | -7 | 19 | . | .
CCOc1cc(-c2c(C)c(CC)nc(N)c2C#N)ccc1O | -2 | ? | 24 | -11 | 4 | 5 | 3% | ?
Cn1c(SCC(=O)c2ccc3c(c2)NC(=O)CO3)nc2ccccc21 | -7 | 5 | 2 | 3 | -5 | -13 | . | .
CCNC(=O)CC1C(=O)N(CC)C(=S)N1NC(=O)c1ccc(Cl)cc1 (stereo not drawn) | -12 | -2 | 0 | 2 | -8 | -8 | . | .
CSc1nc2ccc(NC(=O)c3ccc(=O)[nH]c3)cc2s1 | -8 | 5 | 49* | -17 | -6 | -4 | -7% | 1%

Source: PubChem (National Center for Advancing Translational Sciences (NCATS))
